Drawing on PubChem BioAssay (EPA / NIEHS), this text covers outcome and AC50 for 33 compounds.

Several values for one entry are separate records, joined by “and”; a condition that tells them apart may be missing. Identical values can stand only once. Some compounds were tested as several samples or in several runs, with calls that do not always agree. Activity calls are given as the source filed them. Rule for the calls: active = hit-call score of the fitted dose curve at least 0.9, where 1 is the maximum; inactive = score below 0.9.

A word on the AC50: it is the midpoint of the concentration-response curve, whichever way the signal moves.

Read-out in one test: Vascular cell adhesion molecule 1 (VCAM1), VCAM1 (gene 7412)
The test is described as follows: BSK_4H_VCAM1: BioMAP Diversity Plus: 4H Assay for Vascular cell adhesion molecule 1 (VCAM1) Biomarker Activity (AID 2283033).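 For outcome: cell-surface VCAM-1 protein measured by ELISA.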 As to conditions: primary human endothelial cells (HUVEC); actives raise or lower the signal. An outline of the steps: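 Chemicals are added to primary human umbilical vein endothelial cells. After 24 h, VCAM-1 levels are measured by ELISA. Values come from bidirectional fitting referenced to DMSO.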
In the case of `CCOP(=S)(OCC)SCCS(=O)(=O)CC`, the result was inactive.

Take `Nc1ncc([N+](=O)[O-])s1`: the outcome was inactive.

As to `O=C(O)C(F)(F)C(F)(F)C(F)(F)C(F)(F)C(F)(F)C(F)(F)C(F)(F)C(F)(F)C(F)(F)C(F)(F)F`, the half-maximal activity concentration (AC50) is 33.2 µM (active) and the result was inactive.

As for `O=C(O)C(F)(F)C(F)(F)C(F)(F)C(F)(F)C(F)(F)C(F)(F)F`, the result was inactive.

Turning to `NC(=O)O`, the result was inactive.

On to `Oc1c(I)cc(I)cc1I`, for which the AC50 was 20 µM (active).

With `NC(=S)Nc1ccccc1`, the outcome was inactive.

As to `COP(=S)(OC)Oc1ccc(S(=O)(=O)N(C)C)cc1`, the result was inactive.

In the case of `COC[C@H](C)N(C(=O)CCl)c1c(C)csc1C`, the result was inactive.

Take `Nc1ccc(-c2ccc(N)c(Cl)c2)cc1Cl`: the half-maximal activity concentration (AC50) is 9.55 µM (active).

Read-out in the next test: Interferon-gamma inducible Protein 10 (IP10), CXCL10 (gene 3627)
The test is described as follows: BSK_BE3C_IP10: BioMAP Diversity Plus: BE3C Assay for Interferon-gamma inducible Protein 10 (IP10) Biomarker Activity (AID 2283034). The note with it: primary human bronchial epithelial cells; actives raise or lower the signal. An outline of the steps: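 IP-10 quantified by ELISA serves as the endpoint. Cells: primary human bronchial epithelium, read 24 h after compound addition. Activity is derived by bidirectional fitting with DMSO as negative control.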
In the case of `ClCC(Cl)CCl`, the outcome was inactive.

Turning to `CCOP(=S)(OCC)SCSP(=S)(OCC)OCC`, the result was inactive.

With `CC(=O)C(Cl)C(=O)N(C)C` (configuration not stated), the AC50 is 20 µM (active).

`COc1cc(-c2ccc(N)c(OC)c2)ccc1N`: the result was inactive.

For the compound `O=C1C2(Cl)C3(Cl)C4(Cl)C(Cl)(Cl)C5(Cl)C3(Cl)C1(Cl)C5(Cl)C24Cl` (configuration not stated), the AC50 is 7.91 µM (active).

As to `CCOC(=O)/C=C(C)/C=C/C[C@@H](C)CCCC(C)C`, the AC50 is 20 µM (active).

In the case of `CCOP(=S)(OCC)Oc1ccc(S(C)=O)cc1` (configuration not stated), the outcome was inactive.

As for `ClC1(Cl)C2(Cl)C3(Cl)C4(Cl)C(Cl)(Cl)C5(Cl)C3(Cl)C1(Cl)C5(Cl)C24Cl` (configuration not stated), the outcome was inactive.

With `CCC(=O)C(CC(C)N(C)C)(c1ccccc1)c1ccccc1` (configuration not stated), the result was inactive.

Turning to `Cn1sc(Cl)cc1=O`, the outcome was inactive.

For `Oc1cccc2cccnc12`, the half-maximal activity concentration (AC50) was 3.88 µM (active).

Turning to `CC(C)(C)c1cc(O)ccc1O`, the AC50 is 26.9 µM (active).

In the case of `CCNc1nc(NC(C)(C)C)nc(SC)n1`, the result was inactive.

For `CC(C)c1ccc(CO)cc1`, the outcome was inactive.

Consider `CC(C)(C)CC(C)(C)c1ccc(O)cc1`, for which the AC50 was 16.6 µM (active).

On to `CCN1CCC2(CC1)COc1cc3c(cc12)N(C(=O)c1ccc(-c2ccc(-c4nnc(C)o4)cc2C)cc1)CC3`, for which the half-maximal activity concentration (AC50) was 14.4 µM (active).

As for `O=Cc1cccc(Oc2ccccc2)c1`, the result was inactive.

On to `Cc1ccccc1N`, for which the result was inactive.

With `O=C(O)C(Cl)(Cl)Cl`, the result was inactive.

In the case of `O=c1[nH]c(=O)[nH]c(=O)[nH]1`, the outcome was inactive.

Turning to `O=[N+]([O-])c1ccc2c3c(cccc13)CC2`, the outcome was inactive.

Consider `C=CC(=O)OCCCCCC(C)C`, for which the outcome was inactive.

As to `CCC(C)(C)c1ccc(O)c(C(C)(C)CC)c1`, the AC50 is 19 µM (active).

Turning to `CCOP(=S)(OCC)SCCS(=O)(=O)CC`, the result was inactive.

Regarding `Nc1ncc([N+](=O)[O-])s1`, the result was inactive.

On to `O=C(O)C(F)(F)C(F)(F)C(F)(F)C(F)(F)C(F)(F)C(F)(F)C(F)(F)C(F)(F)C(F)(F)C(F)(F)F`, for which the AC50 is 8.5 µM (active) and 2.27 µM (active) and 2.29 µM (active).

Turning to `O=C(O)C(F)(F)C(F)(F)C(F)(F)C(F)(F)C(F)(F)C(F)(F)F`, the outcome was inactive.

In the case of `NC(=O)O`, the result was inactive.

As to `Oc1c(I)cc(I)cc1I`, the half-maximal activity concentration (AC50) was 4.41 µM (active).

For `NC(=S)Nc1ccccc1`, the result was inactive.

`COP(=S)(OC)Oc1ccc(S(=O)(=O)N(C)C)cc1`: the outcome was inactive.

Turning to `COC[C@H](C)N(C(=O)CCl)c1c(C)csc1C`, the result was inactive.

As to `Nc1ccc(-c2ccc(N)c(Cl)c2)cc1Cl`, the result was inactive.

Read-out in another test: Monokine induced gamma interferon (MIG), CXCL9 (gene 4283)
The test is described as follows: BSK_BE3C_MIG: BioMAP Diversity Plus: BE3C Assay for Monokine induced gamma interferon (MIG) Biomarker Activity (AID 2283035).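 For outcome: MIG protein measured by ELISA in BE3C cultures after 24 h of dosing.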 The note with it: primary human bronchial epithelial cells; actives raise or lower the signal. The method, boiled down: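 hu bronchial epithelial 1° cells, 24 h cpd; MIG by ELISA; bidirectional fit, DMSO = baseline.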
On to `ClCC(Cl)CCl`, for which the result was inactive.

As to `CCOP(=S)(OCC)SCSP(=S)(OCC)OCC`, the outcome was inactive.

For `CC(=O)C(Cl)C(=O)N(C)C` (configuration not stated), the result was inactive.

Take `COc1cc(-c2ccc(N)c(OC)c2)ccc1N`: the outcome was inactive.

Take `O=C1C2(Cl)C3(Cl)C4(Cl)C(Cl)(Cl)C5(Cl)C3(Cl)C1(Cl)C5(Cl)C24Cl` (configuration not stated): the concentration at half-maximal activity (AC50) is 9.37 µM (active).

As to `CCOC(=O)/C=C(C)/C=C/C[C@@H](C)CCCC(C)C`, the AC50 was 30 µM (active).

For `CCOP(=S)(OCC)Oc1ccc(S(C)=O)cc1` (configuration not stated), the result was inactive.

In the case of `ClC1(Cl)C2(Cl)C3(Cl)C4(Cl)C(Cl)(Cl)C5(Cl)C3(Cl)C1(Cl)C5(Cl)C24Cl` (configuration not stated), the result was inactive.

Consider `CCC(=O)C(CC(C)N(C)C)(c1ccccc1)c1ccccc1` (configuration not stated), for which the result was inactive.

As for `Cn1sc(Cl)cc1=O`, the outcome was inactive.

As to `Oc1cccc2cccnc12`, the AC50 was 5.47 µM (active).

Regarding `CC(C)(C)c1cc(O)ccc1O`, the outcome was inactive.

As for `CCNc1nc(NC(C)(C)C)nc(SC)n1`, the result was inactive.

In the case of `CC(C)c1ccc(CO)cc1`, the result was inactive.

As for `CC(C)(C)CC(C)(C)c1ccc(O)cc1`, the half-maximal activity concentration (AC50) was 34.5 µM (active).

As for `CCN1CCC2(CC1)COc1cc3c(cc12)N(C(=O)c1ccc(-c2ccc(-c4nnc(C)o4)cc2C)cc1)CC3`, the AC50 is 23.8 µM (active).

For the compound `O=Cc1cccc(Oc2ccccc2)c1`, the result was inactive.

As for `Cc1ccccc1N`, the outcome was inactive.

As to `O=C(O)C(Cl)(Cl)Cl`, the result was inactive.

As to `O=c1[nH]c(=O)[nH]c(=O)[nH]1`, the outcome was inactive.

Take `O=[N+]([O-])c1ccc2c3c(cccc13)CC2`: the result was inactive.

Take `C=CC(=O)OCCCCCC(C)C`: the result was inactive.

On to `CCC(C)(C)c1ccc(O)c(C(C)(C)CC)c1`, for which the AC50 was 36 µM (active).

Regarding `CCOP(=S)(OCC)SCCS(=O)(=O)CC`, the outcome was inactive.

Turning to `Nc1ncc([N+](=O)[O-])s1`, the outcome was inactive.

Turning to `O=C(O)C(F)(F)C(F)(F)C(F)(F)C(F)(F)C(F)(F)C(F)(F)C(F)(F)C(F)(F)C(F)(F)C(F)(F)F`, the AC50 was 13.8 µM (active) and 5.09 µM (active) and 5.56 µM (active).

Consider `O=C(O)C(F)(F)C(F)(F)C(F)(F)C(F)(F)C(F)(F)C(F)(F)F`, for which the outcome was inactive.

Regarding `NC(=O)O`, the result was inactive.

As to `Oc1c(I)cc(I)cc1I`, the outcome was inactive.

For the compound `NC(=S)Nc1ccccc1`, the outcome was inactive.

Turning to `COP(=S)(OC)Oc1ccc(S(=O)(=O)N(C)C)cc1`, the result was inactive.

Take `COC[C@H](C)N(C(=O)CCl)c1c(C)csc1C`: the result was inactive.

In the case of `Nc1ccc(-c2ccc(N)c(Cl)c2)cc1Cl`, the outcome was inactive.
